Several values for one entry are separate records, joined by “and”; a condition that tells them apart may be missing. Identical values can stand only once. Screen size: about 290,000 compounds; about 3,500 (1.2%) were called active. This excerpt belongs to a sample that is enriched for actives. A number with no mark means an inactive call.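 How the source made its calls: active means inhibition above the campaign mean inhibition over all tested compounds plus 3 SD (cut at about 28% in these data); inactive means the rest.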

In this assay the test system is M18 aspartyl aminopeptidase (Plasmodium falciparum 3D7). The assay can be described thus: PfM18AAP inhibitors, malaria aminopeptidase, primary screen, biochemical, QFRET, recombinant enzyme (AID 1822).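 Further: 0% = plate median of test compound wells and 100% = 2 mM ZnCl2.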 Particulars: H-Glu-NHMec fluorogenic cleavage, at 7.35 µM, hits give high values.
Regarding `O=C1CCN(CCCc2ccccc2)CCN1CCO`, the inhibition – broadly, the drop in the measured response relative to a control, in per cent – was 10.1%. The figure for `Cc1ccccc1OCCOc1ccc([N+](=O)[O-])cc1/C=N/n1cnnc1` is 6.71%.

For the compound `Cc1nc2ccccc2nc1N/N=C/c1ccc(O)cc1O`, the inhibition is 31.6% (active). For the compound `C=CCn1c(Cn2nnc3ccccc32)nnc1SCC(=O)N/N=C/c1cc(Br)cc(OC)c1O`, the inhibition is 28.3% (active). With `CCOC(=O)N1CCN(C(=O)c2ccc3c(=O)n(CCc4ccc(OC)c(OC)c4)c(=O)[nH]c3c2)CC1` the figure was 4.45%; with `Cc1cc(C)n(-c2ccc(NC(=O)C3CCCCN3C(=O)c3cccs3)cc2)n1` (stereo not given), 10.7%.

Regarding `Cc1nn(C(C)(C)C)c(OC(=O)CC(C)C)c1S(=O)(=O)c1ccccc1`, the inhibition was 3.62%. As for `CN(C)c1ccc(C(CC(=O)O)C(=O)O)cc1` (stereo not given), the inhibition is 33.2% (active). `Cc1nnc(N/N=C/c2ccccn2)[nH]c1=O`: the inhibition is 8.17%. Take `O=C(CCN1c2ccccc2Sc2ccccc21)Nc1ccccc1`: the inhibition was 6.09%. For `CCN(C(=O)CSc1ncn[nH]1)c1cccc2ccccc12`, the inhibition is 19%. Take `Cc1ccccc1CN1CCC(C(=O)Nc2ccc(Oc3cccnc3)cc2)CC1`: the inhibition was 0.98%.

`COc1cc(N2C(=O)CSC2=S)cc(OC)c1OC`: the inhibition was 6.36%. With `COc1ccc(NS(=O)(=O)c2cc(C(=O)Nc3ccccc3C(=O)O)ccc2C)cc1` the figure was 1.9%; with `CCCc1cc(=O)n2[nH]c(C)c(-c3ccc(Cl)cc3)c2n1`, -3.86%; with `C/C(=N\NC(=O)c1ccccc1F)c1ccccn1`, -8.33%. For `CCC(C)[C@H](NC(=O)N1CCn2c1nc1ccccc12)C(=O)NCc1ccc(OC)cc1` (stereo not given in full), the inhibition was 9.53%.

Regarding `CCc1nn(CCCN2CCN(c3cccc(Cl)c3)CC2)c(=O)n1CCOc1ccccc1`, the inhibition is 8.14% and 7.54%. For the compound `COc1cccc(OCc2nnc3n2N=C(c2ccccc2)C(CC(=O)O)S3)c1` (stereo not given), the inhibition is 3.81%. With `O=C(Nc1ccccc1)Nc1nc2ccccc2s1` the figure was -14.5%; with `COc1ccc(CN2CCCC(N3CCc4ccccc4C3)C2)c(O)c1` (stereo not given), 1.47%.

`O=C(Nc1cccc([N+](=O)[O-])c1)Nc1ccc(Cl)cn1`: the inhibition is -7.59%. `COc1c(O)ccc2c1CN1CCc3cc4c(cc3C1C2)OCO4` (stereo not given): the inhibition is 42.2% (active). Consider `Cc1cc(C)nc(NNC2=CC(=O)CC(C)(C)C2)n1`, for which the inhibition is 42.9% (active). With `O=C(Nc1ccccc1Cl)Nc1cccc2cccnc12` the figure was 6.47%; with `COc1ccc(NC(=O)c2sc3nc(C)nc(N4CCN(c5ccccn5)CC4)c3c2C)c(OC)c1`, -4.65%; with `COc1ccc(CCNC(=O)c2ccc(CS(=O)(=O)c3ccc(Br)cc3)o2)cc1OC`, -0.17%. The figure for `COc1cc(CNCc2ccc3c(c2)OCO3)c([N+](=O)[O-])cc1OC` is 13.5%; for `CC(C)c1ccc(NC(=S)NC2CC3C=CC2C3)cc1` (stereo not given) it is -6.48%; for `CCOc1cc(/C=C2\SC(N3CCCC(C)C3)=NC2=O)ccc1O` (stereo not given) it is 9.44%. Turning to `O=C(O)CCn1c(O)c(C=C2N=c3ccccc3=N2)sc1=S`, the inhibition was 37.6% (active).

As for `CSCCC(NS(=O)(=O)c1ccc(C)cc1)C(=O)N1CCCC1` (stereo not given), the inhibition is -2.59%. `Cc1nc2ccc(S(=O)(=O)NCC(=O)NCCN3CCCCC3C)cc2s1` (stereo not given): the inhibition was -0.01%.

In the case of `CC(C)(C)N(Cc1ccccc1)C(=O)c1ccncc1`, the inhibition is 2.34%.

On to `CC(=O)c1ccc(NC(=O)c2ccc(-n3cncn3)c([N+](=O)[O-])c2)cc1`, for which the inhibition was -11.7%. Regarding `CN1CCN(CCCCOc2ccccc2-c2ccccc2)CC1`, the inhibition is 2.29%. Regarding `Cc1nnc(SCC(=O)Nn2cnnc2)s1`, the inhibition was 41.6% (active).

With `O=C(OCc1ccc([N+](=O)[O-])cc1)C1CC(=O)N(Cc2ccccc2Cl)C1` (stereo not given), the inhibition was -11.3%. As for `Cc1cc(NC(=O)CCC(=O)N(CC(=O)NC2CCCC2)c2ccc(F)cc2)no1`, the inhibition is 1.92%. The figure for `O=C(CN1CCN(c2cccc(Cl)c2)CC1)Nc1ccc(S(=O)(=O)N2CCOCC2)cc1` is -3.74%; for `O=C(CNC(=O)C1COc2ccccc2O1)N/N=C/c1cc(Br)c(O)c(Br)c1` (stereo not given) it is 10.4%; for `CCOc1ccccc1NC(=O)CCc1nnc2ccc(NCc3ccco3)nn12` it is 21.1%. In the case of `CC(=O)Nc1ccc(S(=O)(=O)Oc2ccc(Br)cc2C(=S)N2CCOCC2)cc1`, the inhibition is 20.7%. Take `Cc1cccn2c(=O)c3cc(C(=O)NCC4CCCO4)c(=N)n(Cc4ccc(F)cc4)c3nc12` (stereo not given): the inhibition was 5.3%.

For the compound `CCN1/C(=C/c2ccc3ccc(C)cc3[n+]2CC)Sc2ccccc21`, the inhibition is -2.79%. `CC(/C=C/C1(O)C(C)CC(=O)CC1(C)C)OC1OC(CO)C(O)C(O)C1O` (stereo not given): the inhibition is 49.9% (active).

Regarding `Cc1c(C)c2ccc(OCC(=O)N3CCC(C(=O)O)CC3)c(C)c2oc1=O`, the inhibition was 3.02%. With `COc1cc(C2/C(=C(\O)c3ccc4c(c3)CC(C)O4)C(=O)C(=O)N2Cc2ccco2)ccc1O` (stereo not given), the inhibition is 45.6% (active). Take `COc1ccc(CCNC(=O)CN2C(=O)COc3ccc(S(=O)(=O)N4CCCC4)cc32)cc1OC`: the inhibition was 0.73%. With `CNC(=O)c1c(NC(NC(=O)c2ccco2)C(=O)c2ccc(Cl)cc2)sc2c1CCCC2` (stereo not given) the figure was 35% (active). The figure for `Cc1ccc(OCC(=O)Nc2nnc(-c3ccco3)s2)cc1` is -1.67%; for `Oc1ccc(N2CCN(C(=S)NCc3ccccc3)CC2)cc1` it is 36.6% (active); for `COc1ccc(C(=O)CCC(=O)Nc2ccc(Cl)cc2)cc1` it is -1.71%. Take `COc1ccc(OCC(=O)Nc2nnc(-c3ccco3)s2)cc1`: the inhibition was 29.5% (active). With `CCOC(=O)c1cccc(NS(=O)(=O)c2c(C(=O)N3CCCCCC3)c(C)n(C)c2C)c1` the figure was 0.1%; with `O=c1c2cc([N+](=O)[O-])ccc2nc2n1CCC2`, 3.84%.

On to `CCCCNC(=O)C1CCC(=O)N1CCc1ccccc1` (stereo not given), for which the inhibition was -7.08%.

On to `CC1(C)CC(=O)C/C(=N\NC(=O)c2cccs2)C1`, for which the inhibition is 38.3% (active). `CC(C)CCNC(=O)c1ccc2c(Cl)c3c(nc2c1)CCC3`: the inhibition is -8.56%. Regarding `CC/C(C)=N/Nc1nc2sc3c(c2c(=O)[nH]1)CC(C)(C)OC3`, the inhibition is 48.8% (active). With `O=C1CCCCN1CCCC(=O)N1CCCC(Nc2ccc(F)cc2)C1` (stereo not given), the inhibition is 33.9% (active). In the case of `O=C(CSc1nccc(=O)[nH]1)Nc1ccc(N2CCOCC2)c(Cl)c1`, the inhibition is 2.24%. On to `O=C(Nc1ccccc1Cl)Nn1cnnc1`, for which the inhibition is 77.6% (active).

As for `O=C(NCc1cccnc1)C12CC3CC(CC(C3)C1)C2`, the inhibition is -7.72%. For `COc1ccccc1N1CCN(C(=O)CSc2ncnc3c2cnn3-c2ccc(C)c(C)c2)CC1`, the inhibition was -5.63%. With `COc1cccc(CC(=O)Nc2nc(-c3ccc(OC)c(OC)c3)cs2)c1` the figure was -8.12%; with `CCN(CC)S(=O)(=O)c1cc([N+](=O)[O-])ccc1N=Nc1c(O)n(C)c2ccccc12`, -3.78%; with `Cc1nc2ccc(S(=O)(=O)NC(C(=O)N3CCCCCC3)C(C)C)cc2s1` (stereo not given), -0.39%. With `CCCOc1ccc(C2NC(=O)NC(c3ccccc3)=C2C(C)=O)cc1OCC` (stereo not given), the inhibition was -0.97%. For `CCOc1ccc(S(=O)(=O)N2CCN=C2Cc2ccccc2)cc1C`, the inhibition is -0.06%.

As to `COCCn1c(SCc2nnc(-c3ccc(OC)c(OC)c3)o2)nc2sc3c(c2c1=O)CCC3`, the inhibition was -13.2%. Turning to `O=C(CSC(=S)N1CCOCC1)c1cc(Br)cc(Br)c1O`, the inhibition was 44.3% (active). With `COc1ccc(NC(=O)C2CCN(S(=O)(=O)c3ccc4[nH]c(=O)oc4c3)CC2)c(OC)c1` the figure was 2.9%.

As to `CC(=O)NC(=S)NNC(=O)c1ccc(Br)cc1`, the inhibition is 10.7%. As for `Cc1ccc(CN(Cc2cccnc2)C(=S)Nc2cccc(Cl)c2C)cc1`, the inhibition was -8.48%.

In the case of `Cc1cc(C)n2nc(CNS(=O)(=O)c3c(F)c(F)c(F)c(F)c3F)nc2n1`, the inhibition was 2.95%.

Take `COc1ccccc1OCC(=O)Nc1c2c(nn1-c1ccc(F)cc1)CS(=O)(=O)C2`: the inhibition was -3.07%. Take `CCC(c1nnnn1C(C)(C)C)N(Cc1cc2cccc(C)c2n2nnnc12)C1CCCC1` (stereo not given): the inhibition was -1.66%.

On to `CC1=C(C)C(=O)OC(C(C)C2CCC3C4CC=C5CC(OC6OC(COC7OC(CO)C(O)C(O)C7O)C(O)C(O)C6O)CC(O)C5(C)C4CCC23C)C1` (stereo not given), for which the inhibition is 3.15%.

On to `Cc1nc2ccccc2c(=O)n1Cc1ccc([N+](=O)[O-])cc1`, for which the inhibition was -5.86%. Turning to `O=C(CSC(=S)N1CCOCC1)c1ccccc1`, the inhibition is 4.44%. Regarding `CCC1(CC)Cc2ccccc2-c2nc(CCl)[nH]c(=O)c21`, the inhibition was 2.03%. On to `Cc1cc(C)nc(-n2nc(C)cc2NC(=O)c2ccc(Br)o2)n1`, for which the inhibition is -3.58%. With `Cc1ccc(-n2c(N)c(C(=O)N3CCOCC3)sc2=S)c(C)c1`, the inhibition was 4.98%.

With `CCOC(=O)[C@@H]1[C@H]2COc3cc(OC)ccc3[C@@H]2N2C(=O)N(c3cccc(C)c3)C(=O)[C@@]12C`, the inhibition was -13.2%. `COc1cc(/C=N/NC(=O)Cc2ccccc2)cc(OC)c1OC`: the inhibition was 0.54%. Turning to `COc1ccc(Cl)cc1S(=O)(=O)N1CCN(CC(=O)C(C)(C)C)CC1`, the inhibition is -1.35%. For `O=S(=O)(c1ccc(Cl)cc1)c1nc(-c2ccccc2F)oc1NCCN1CCOCC1`, the inhibition was 1.96%. Regarding `CCOC(=O)NNc1cc(C(F)(F)F)ccn1`, the inhibition is 49.5% (active). Consider `Cc1c(CN2CC[C@@H](N3CCN(c4ccccn4)CC3)[C@H](O)C2)[nH]c2ccc(F)cc12`, for which the inhibition was 9.87%.

For the origin of these results see PubChem BioAssay AID1822 (The Scripps Research Institute Molecular Screening Center, 2009).
